# Measurements: PubChem BioAssay
# “And” between values parts separate entries of the source, which are not always exact repeats. Equal entries are not always repeated. Records with an inconclusive call do not appear. A structure can be active in one record and inactive in another. The source made the active and inactive calls.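 Rule for the calls, unless noted: active = z-score of at least 1.8 in each of two replicates, scored against plate mean and spread of sample wells; inactive = the rest.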
# Legend:
# [1] = SU-DIPG-VI glioma cell viability, MIPE4.0 library, CellTiter-Glo luminescence, qHTS (AID 1347066; cut-off not given, nearly all actives have AC50 up to about 30 µM;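 note: cells exposed to compound for 48 hours before readout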); conditions: CellTiter-Glo ATP luminescence
# [2] = inhibitors of Cryptococcus chitosan production, flow cytometry, Cibacron Brilliant Red staining (AID 1347148; call rule not given here;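 note: compound exposure lasted three days at 37 degrees C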); conditions: Cryptococcus neoformans chitosan, stronger effect = lower value; at 10 µM unless noted
# [3] = phospholipid biosynthesis inhibitors in animal cells, primary screen, cell-based, LOPAC library, screen 4 (AID 1347384; call rule not given here); conditions: phospholipid biosynthesis inhibition screen, at 10 µM
# [4] = survival rescue of mitochondrial mutant cells in low glucose, primary screen, MELAS cybrids, Rieske KO mouse fibroblasts, CellTiter-Glo (AID 1508586;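 active = mean z-score across replicates of 1.96 or higher in either the MELAS or the Rieske mutant cell line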;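 note: z relative to plate mean and SD of compound and empty wells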)
# [5] = target: Mitogen-activated protein kinase 7 (Homo sapiens) (UniProt Q13164); experiment: ERK5 transactivation activators in reporter cells, primary screen, cell-based, HTS (AID 1508626;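 active = luciferase signal above three times the same-plate solvent-only control wells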;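 note: luciferase driven by Gal4-ERK5 fusion binding five Gal4 sites before minimal TATA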); conditions: HeLa Gal4-ERK5 transactivation, 18 h, at 5 µM, stronger effect = higher value
# [6] = viability rescue of complex I mutant cybrids, primary screen, cell-based, galactose medium, ATP luminescence (AID 1645843); conditions: complex I mutant cybrid cells, 72 h, stronger effect = higher value;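 note: positive z means more ATP and so rescue of galactose-driven cybrid death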
# [7] = LFS_MB_P medulloblastoma growth inhibition, cell-based, chromothripsis tumors, cisplatin or BGB combos (AID 1671449; in the data active = inhibition above about 80%;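 note: cells exposed for 96 hours; 0% = vehicle DMSO and 100% = killing by high DMSO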); conditions: LFS_MB_P medulloblastoma cells
# [8] = HDN33 neuroblastoma growth inhibition, cell-based, chromothripsis tumors, cisplatin or BGB combos (AID 1671450; in the data active = inhibition above about 80%;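 note: cells exposed to compound for four days; 0% = vehicle DMSO and 100% = cell killing by high DMSO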); conditions: HDN33 neuroblastoma cells, stronger effect = higher value
# [9] = ICB984 medulloblastoma cell growth inhibition, synergistic combos for chromothripsis tumors, cisplatin or BGB combos (AID 1671451; call rule not given here;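 note: cells exposed for 96 hours before readout; 0% = vehicle DMSO and 100% = killing by high DMSO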); conditions: ICB984 medulloblastoma cells, drug combinations, stronger effect = higher value
# [10] = LFS_MB_1R medulloblastoma cell growth inhibition, synergistic combos for chromothripsis tumors, cisplatin or BGB combos (AID 1671452; in the data active = inhibition above about 80%;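 note: cells exposed for 96 hours before readout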); conditions: LFS_MB_1R medulloblastoma cells, stronger effect = higher value
# [11] = HTB85 osteosarcoma cell growth inhibition, synergistic combos for chromothripsis tumors, BGB or cisplatin IC20 combos (AID 1671453; in the data active = inhibition above about 80%;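 note: cells exposed for 96 hours before readout; 0% = vehicle DMSO and 100% = high DMSO killing control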); conditions: HTB85 osteosarcoma cells, drug combinations, stronger effect = higher value
# [12] = CRL2098 osteosarcoma cell growth inhibition, synergistic combos for chromothripsis tumors, BGB or cisplatin IC20 combos (AID 1671454; in the data active = inhibition above about 80%;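 note: cells exposed for 96 h before readout; 0% = vehicle DMSO and 100% = killing by high DMSO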); conditions: CRL2098 osteosarcoma cells, drug combinations, stronger effect = higher value
# [13] = HD-MB03 medulloblastoma cell growth inhibition, synergistic combos for chromothripsis tumors, BGB or cisplatin IC20 combos (AID 1671455; in the data active = inhibition above about 83%;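 note: 0% = vehicle DMSO and 100% = high DMSO as cytotoxic control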); conditions: HD-MB03 medulloblastoma cells, stronger effect = higher value
# [14] = sensitizers of A549 cells to miR-34 induction, primary screen, imaging, A549 dox-inducible miR-34, nuclei and caspase counts (AID 1347080;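 active = compounds whose cell count with miR-34 switched on is under 0.7 times the count with it off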); conditions: A549 miR-34 inducible, Hoechst nuclei count, 48 h
# [15] = target: NAD(+) hydrolase SARM1 (Homo sapiens) (UniProt Q6SZW1); experiment: SARM1 TIR NADase inhibitors, cell lysate, NAD-Glo luminescence (AID 1508614;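 active = compound whose remaining NAD level is above about 45 nM, limit read from the data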;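 note: higher remaining NAD means stronger inhibition of SARM1 NADase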); conditions: SAM-TIR HEK293T lysate NADase, at 1 µM, stronger effect = higher value
# [16] = MELAS cybrid survival, CellTiter-Glo 48 h, stronger effect = higher value
# [17] = Rieske KO mouse fibroblast survival, CellTiter-Glo 72 h
# [18] = measured here: combination with BGB IC40, at 0.05 µM
# [19] = stronger effect = lower value, cell number ratio, induced over uninduced
# [20] = measured here: relative caspase fold change +Dox/-Dox
# [21] = measured here: total cells with miR-34 induction, stronger effect = lower value
# [22] = measured here: total cells without miR-34 induction
# NAD(+) hydrolase SARM1 (Homo sapiens), sequence (Q6SZW1 whole entry, looked up): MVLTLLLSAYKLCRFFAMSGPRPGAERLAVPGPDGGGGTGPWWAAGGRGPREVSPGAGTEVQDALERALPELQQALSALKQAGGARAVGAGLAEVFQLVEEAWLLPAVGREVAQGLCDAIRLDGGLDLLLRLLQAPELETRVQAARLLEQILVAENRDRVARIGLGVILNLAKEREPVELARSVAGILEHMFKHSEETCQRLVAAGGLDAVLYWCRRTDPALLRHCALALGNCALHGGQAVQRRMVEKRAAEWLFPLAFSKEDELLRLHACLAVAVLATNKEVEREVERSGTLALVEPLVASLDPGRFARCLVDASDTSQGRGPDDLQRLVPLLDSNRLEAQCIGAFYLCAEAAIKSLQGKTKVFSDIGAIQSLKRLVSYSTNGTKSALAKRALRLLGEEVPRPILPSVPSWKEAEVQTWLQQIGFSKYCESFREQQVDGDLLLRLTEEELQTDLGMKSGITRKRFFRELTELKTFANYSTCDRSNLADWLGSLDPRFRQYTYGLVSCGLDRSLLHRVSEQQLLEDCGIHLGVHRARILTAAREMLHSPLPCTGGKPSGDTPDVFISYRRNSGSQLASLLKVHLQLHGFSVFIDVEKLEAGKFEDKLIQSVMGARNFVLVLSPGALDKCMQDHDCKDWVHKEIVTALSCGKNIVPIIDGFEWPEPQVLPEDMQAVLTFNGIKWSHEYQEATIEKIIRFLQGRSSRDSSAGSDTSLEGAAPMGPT
# Mitogen-activated protein kinase 7 (Homo sapiens), sequence (Q13164 whole entry, looked up, the tested form may be a part): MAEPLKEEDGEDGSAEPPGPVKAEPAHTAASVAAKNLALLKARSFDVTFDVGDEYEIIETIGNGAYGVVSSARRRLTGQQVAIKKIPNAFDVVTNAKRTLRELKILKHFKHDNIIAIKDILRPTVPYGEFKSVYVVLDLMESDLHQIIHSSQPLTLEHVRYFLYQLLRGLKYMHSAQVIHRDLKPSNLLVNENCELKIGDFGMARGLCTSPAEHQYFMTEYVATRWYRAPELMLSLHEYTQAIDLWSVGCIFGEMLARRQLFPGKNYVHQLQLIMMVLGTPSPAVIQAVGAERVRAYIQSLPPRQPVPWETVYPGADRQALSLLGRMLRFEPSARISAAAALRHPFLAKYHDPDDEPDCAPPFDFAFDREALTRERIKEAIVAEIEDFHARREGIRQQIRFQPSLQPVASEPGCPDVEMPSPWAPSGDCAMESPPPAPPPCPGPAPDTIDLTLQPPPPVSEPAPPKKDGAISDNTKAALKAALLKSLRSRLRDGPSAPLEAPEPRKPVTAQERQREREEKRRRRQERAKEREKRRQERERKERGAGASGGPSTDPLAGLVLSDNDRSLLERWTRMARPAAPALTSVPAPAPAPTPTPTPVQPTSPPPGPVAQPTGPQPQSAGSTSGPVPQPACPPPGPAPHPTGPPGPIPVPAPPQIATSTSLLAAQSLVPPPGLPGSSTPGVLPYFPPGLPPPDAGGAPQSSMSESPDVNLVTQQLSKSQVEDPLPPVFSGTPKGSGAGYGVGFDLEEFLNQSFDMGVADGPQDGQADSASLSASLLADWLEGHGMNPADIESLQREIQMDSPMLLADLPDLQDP
compound,measurement,setting,value
O=c1c(-c2ccc(O)cc2)coc2cc(O)cc(O)c12,outcome,[1],inactive
same,fold fluorescence,[2],4.75 [at 185 µM] (inactive)
same,outcome,[3],inactive
same,z-score,[4]; [16],-0.427 (inactive)
same,z-score,[4]; [17],0.508
same,luciferase signal,[5],276 AU (active)
same,z-score,[6],1.99 (active) and 1.98 (inactive)
same,inhibition,"[7]; at 0.5 µM, stronger effect = higher value",-9.97% (inactive) and -4.89% (inactive)
same,inhibition,"[7]; measured here: combination with BGB IC20, at 0.005 µM",-17.8% and -1.45%
same,inhibition,"[7]; measured here: combination with BGB IC40, at 0.005 µM",-18% and -3.22%
same,inhibition,[7]; [18],-25.1% and -11.9%
same,inhibition,"[7]; measured here: combination with cisplatin, at 0.5 µM, stronger effect = higher value",-5.93% and -18.3%
same,inhibition,"[7]; measured here: combination with cisplatin, at 5 µM, stronger effect = higher value",8.08% and 3.66%
same,inhibition,"[8]; BGB combo, at 5 µM",-47.6% and 34.9%
same,inhibition,[8]; at 0.5 µM,-42.8% (inactive) and -12.6% (inactive)
same,inhibition,"[8]; cisplatin combo, at 5 µM",-40% and 3.53%
same,inhibition,"[8]; measured here: with BGB IC20 combination, at 0.5 µM",-43.9% and -15.8%
same,inhibition,"[8]; measured here: with cisplatin IC20 combination, at 0.5 µM",-42.3% and -4.37%
same,inhibition,"[8]; single agent, at 5 µM",-15.6% and 2.01%
same,inhibition,"[9]; BGB IC20 combo, at 0.005 µM",8.8% and -0.198%
same,inhibition,"[9]; BGB IC40 combo, at 0.005 µM",-22.1% and -29.4%
same,inhibition,"[9]; BGB IC40 combo, at 0.05 µM",-7.4% and -6.46%
same,inhibition,[9]; at 0.5 µM,-34.3% (inactive) and -16.8% (inactive)
same,inhibition,"[9]; cisplatin combo, at 0.05 µM",-11.3% and -9.44%
same,inhibition,"[9]; cisplatin combo, at 0.5 µM",-39.9% and -21.8%
same,inhibition,"[9]; cisplatin combo, at 5 µM",-72.1% and -7.73%
same,inhibition,"[9]; measured here: 5 uM single agent, at 5 µM",-9.66% and -12.4%
same,inhibition,[10]; at 0.5 µM,-22.6% (inactive) and -10.7% (inactive)
same,inhibition,[10]; [18],-45.5% and -14.8%
same,inhibition,"[10]; measured here: combination with cisplatin, at 0.5 µM",-45.5% and -6.51%
same,inhibition,"[10]; measured here: combination with cisplatin, at 5 µM",-62.6% and -7.84%
same,inhibition,[11]; at 0.5 µM,-23.1% (inactive) and -8.31% (inactive)
same,inhibition,"[11]; measured here: with BGB IC20, at 0.5 µM",-24.9% and -17.6%
same,inhibition,"[11]; measured here: with BGB IC20, at 5 µM",-18.6% and -5.83%
same,inhibition,"[11]; measured here: with cisplatin IC20, at 0.5 µM",-32.2% and -12.6%
same,inhibition,"[11]; measured here: with cisplatin IC20, at 5 µM",-33.6% and -5.76%
same,inhibition,"[11]; single agent, at 5 µM",-0.415% and -6.72%
same,inhibition,[12]; at 0.5 µM,-89.3% (inactive) and -22.4% (inactive)
same,inhibition,"[12]; measured here: combination with BGB at IC20, at 0.5 µM",-68.7% and -13.6%
same,inhibition,"[12]; measured here: combination with cisplatin at IC20, at 0.5 µM",-148% and -31.4%
same,inhibition,[13]; at 0.5 µM,-19.5% (inactive) and -5.86% (inactive)
same,inhibition,"[13]; measured here: combo with BGB at IC20, at 0.5 µM",-19.9% and -0.815%
same,inhibition,"[13]; measured here: combo with cisplatin at IC20, at 0.5 µM",-26.5% and -4.16%
Nc1ccn([C@H]2CC[C@@H](CO)O2)c(=O)n1,outcome,[1],inactive
same,fold change,[14]; [19],1 (inactive) and 0.95 (inactive) and 0.852 (inactive)
same,fold change,[14]; [20],0.845 and 0.908 and 1.17
same,cell count,[14]; [21],9380 and 8950 and 8540
same,cell count,[14]; [22],9340 and 9420 and 10000
same,outcome,[3],inactive
same,z-score,[4]; [16],-0.041 (inactive) and 0.441 (inactive)
same,z-score,[4]; [17],-0.157 and -0.525
same,remaining NAD,[15],10 nM (inactive)
same,z-score,[6],0.025 (inactive) and 0.685 (inactive)
CN1[C@@H]2CC[C@H]1CC(OC(=O)c1c[nH]c3ccccc13)C2 (stereo partly drawn),outcome,[1],inactive
same,fold change,[14]; [19],0.918 (inactive) and 0.888 (inactive)
same,fold change,[14]; [20],1.65 and 1.61
same,cell count,[14]; [21],8920 and 10100
same,cell count,[14]; [22],9710 and 11400
same,z-score,[4]; [16],0.412 (inactive)
same,z-score,[4]; [17],0.0805
same,remaining NAD,[15],10 nM (inactive)
same,z-score,[6],-0.025 (inactive) and 0.755 (inactive)
COC(=O)C1=C(C)NC(C)=C(C(=O)OC(C)C)C1c1cccc2nonc12 (stereo not drawn),outcome,[1],inactive
same,cell count,[14]; [21],7780 and 7900 and 7270
same,z-score,[4]; [16],-0.382 (inactive) and 0.324 (inactive)
same,z-score,[4]; [17],1.22 and 0.935
same,remaining NAD,[15],10 nM (inactive)
same,z-score,[6],1.15 (inactive)
Cc1cn([C@H]2C=C[C@@H](CO)O2)c(=O)[nH]c1=O,outcome,[1],inactive
same,fold change,[14]; [19],0.956 (inactive) and 1.02 (inactive)
same,fold change,[14]; [20],1.47 and 1.86
same,cell count,[14]; [21],8230 and 8880
same,cell count,[14]; [22],8610 and 8700
same,outcome,[3],inactive
same,z-score,[4]; [16],0.426 (inactive)
same,z-score,[4]; [17],-0.562
same,remaining NAD,[15],21 nM (inactive)
same,z-score,[6],0.32 (inactive) and 1.07 (inactive)
